PMC7862700, “An all-to-all approach to the identification of sequence-specific readers for epigenetic DNA modifications on cytosine”

How the values were obtained:
Assay in all cases: DAPPL (digital affinity profiling via proximity ligation, sequencing); 10 mM Tris-HCl pH 7.5, 50 mM NaCl, 1 mM DTT, 4% glycerol, room temperature, 30 min; GST-TFs on glutathione beads, 16-mer random dsDNA library, 0.1% formaldehyde crosslink after washing; high values mean tight binding
[1] = molecular target: T1, FEV (Homo sapiens, UniProt Q99581 1-238); conditions: protein: recombinant; tags: N-terminal GST; dsDNA, one strand shown
T1 sequence: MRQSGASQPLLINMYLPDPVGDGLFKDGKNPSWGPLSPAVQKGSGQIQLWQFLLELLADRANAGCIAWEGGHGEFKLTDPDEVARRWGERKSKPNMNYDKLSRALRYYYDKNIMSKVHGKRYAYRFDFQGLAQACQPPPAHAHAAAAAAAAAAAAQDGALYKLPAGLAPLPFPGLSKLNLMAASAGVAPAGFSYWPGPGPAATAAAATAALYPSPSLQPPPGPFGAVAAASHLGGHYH
Procedure, shortened: (§1)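 Binding signal is each hexamer's read frequency for a factor divided by its frequency in the tag-only sample. The factors were GST-fused human transcription factors from yeast, captured on glutathione beads, DNA-barcoded and pooled with that sample. Pools were incubated with 200 nmole of a random double-stranded 16-mer DNA library in Tris/NaCl/DTT/glycerol buffer at room temperature for 30 min, then washed, crosslinked with 0.1% formaldehyde, proximity-ligated with BsaI/T4 ligase (1 h, 37 °C), PCR-amplified and sequenced on an Illumina NextSeq500.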

[2] = molecular target: ETV5 (Homo sapiens, UniProt P41161 1-510); conditions: protein: recombinant; tags: N-terminal GST; dsDNA, one strand shown
Procedure, shortened: as §1

[3] = molecular target: HSF1 (Homo sapiens, UniProt Q00613 1-529); conditions: protein: recombinant; tags: N-terminal GST; chain copies: 3; dsDNA, one strand shown
Procedure, shortened: as §1

[4] = molecular target: ELF4 (Homo sapiens, UniProt Q99607 1-663); conditions: protein: recombinant; tags: N-terminal GST; dsDNA, one strand shown
Procedure, shortened: as §1

[5] = molecular target: T2, ELK4 (Homo sapiens, UniProt P28324-2 1-405); conditions: protein: recombinant; tags: N-terminal GST; dsDNA, one strand shown
T2 sequence: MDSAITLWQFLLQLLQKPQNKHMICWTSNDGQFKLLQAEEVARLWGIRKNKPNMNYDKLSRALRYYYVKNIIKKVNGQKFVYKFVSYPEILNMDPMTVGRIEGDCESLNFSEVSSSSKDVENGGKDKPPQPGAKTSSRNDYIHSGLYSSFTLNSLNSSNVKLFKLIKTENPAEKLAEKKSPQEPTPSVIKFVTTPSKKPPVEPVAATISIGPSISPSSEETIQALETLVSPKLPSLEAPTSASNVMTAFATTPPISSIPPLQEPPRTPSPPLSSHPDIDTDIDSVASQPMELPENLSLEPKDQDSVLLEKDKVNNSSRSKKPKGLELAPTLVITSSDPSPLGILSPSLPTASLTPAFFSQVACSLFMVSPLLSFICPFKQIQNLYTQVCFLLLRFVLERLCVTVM
Procedure, shortened: as §1

[6] = molecular target: T3, ETV2 (Homo sapiens, UniProt O00321 1-342); conditions: protein: recombinant; tags: N-terminal GST; dsDNA, one strand shown
T3 sequence: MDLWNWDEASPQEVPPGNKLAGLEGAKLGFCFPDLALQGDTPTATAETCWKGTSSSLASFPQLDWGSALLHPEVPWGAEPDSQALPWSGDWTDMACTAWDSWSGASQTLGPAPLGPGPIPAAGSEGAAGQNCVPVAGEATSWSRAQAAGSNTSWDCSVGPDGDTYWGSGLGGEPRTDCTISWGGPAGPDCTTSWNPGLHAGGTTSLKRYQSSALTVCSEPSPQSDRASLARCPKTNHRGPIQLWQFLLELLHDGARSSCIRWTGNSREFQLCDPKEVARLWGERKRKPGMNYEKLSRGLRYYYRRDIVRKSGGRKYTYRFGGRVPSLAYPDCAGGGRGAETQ
Procedure, shortened: as §1

[7] = molecular target: T4, ELF3 (Homo sapiens, UniProt P78545 1-371); conditions: protein: recombinant; tags: N-terminal GST; dsDNA, one strand shown
T4 sequence: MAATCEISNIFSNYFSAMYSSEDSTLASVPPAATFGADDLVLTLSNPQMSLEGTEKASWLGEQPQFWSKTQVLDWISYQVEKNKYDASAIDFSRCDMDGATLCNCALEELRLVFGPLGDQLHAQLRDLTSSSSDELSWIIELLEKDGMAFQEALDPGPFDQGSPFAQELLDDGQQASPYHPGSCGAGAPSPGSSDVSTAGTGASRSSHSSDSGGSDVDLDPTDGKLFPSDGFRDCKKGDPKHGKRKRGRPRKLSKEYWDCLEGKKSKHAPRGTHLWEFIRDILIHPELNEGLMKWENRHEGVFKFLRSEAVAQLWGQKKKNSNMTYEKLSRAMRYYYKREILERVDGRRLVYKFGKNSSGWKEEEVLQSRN
Procedure, shortened: as §1

[8] = molecular target: CRX (Homo sapiens, UniProt O43186 1-299); conditions: protein: recombinant; tags: N-terminal GST; dsDNA, one strand shown
Procedure, shortened: as §1

[9] = molecular target: ETV1 (Homo sapiens, UniProt P50549 1-477); conditions: protein: recombinant; tags: N-terminal GST; dsDNA, one strand shown
Procedure, shortened: as §1

[10] = molecular target: T5, ERF (Homo sapiens, UniProt P50548 1-548); conditions: protein: recombinant; tags: N-terminal GST; dsDNA, one strand shown
T5 sequence: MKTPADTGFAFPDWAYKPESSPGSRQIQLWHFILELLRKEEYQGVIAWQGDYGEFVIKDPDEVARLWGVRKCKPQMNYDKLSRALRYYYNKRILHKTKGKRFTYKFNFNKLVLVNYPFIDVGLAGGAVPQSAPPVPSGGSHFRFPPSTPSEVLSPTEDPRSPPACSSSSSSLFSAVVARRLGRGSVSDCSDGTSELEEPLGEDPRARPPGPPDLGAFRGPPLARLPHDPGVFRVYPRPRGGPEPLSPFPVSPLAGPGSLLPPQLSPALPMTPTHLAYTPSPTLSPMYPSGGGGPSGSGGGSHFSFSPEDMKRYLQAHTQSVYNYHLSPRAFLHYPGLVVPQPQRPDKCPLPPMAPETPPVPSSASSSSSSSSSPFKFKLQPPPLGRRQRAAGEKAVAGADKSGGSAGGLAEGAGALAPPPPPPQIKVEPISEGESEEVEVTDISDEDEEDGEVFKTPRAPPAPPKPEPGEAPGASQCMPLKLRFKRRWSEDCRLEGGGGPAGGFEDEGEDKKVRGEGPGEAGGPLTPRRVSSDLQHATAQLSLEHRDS
Procedure, shortened: as §1

[11] = molecular target: T6, ETV3L (Homo sapiens, UniProt Q6ZN32 1-361); conditions: protein: recombinant; tags: N-terminal GST; dsDNA, one strand shown
T6 sequence: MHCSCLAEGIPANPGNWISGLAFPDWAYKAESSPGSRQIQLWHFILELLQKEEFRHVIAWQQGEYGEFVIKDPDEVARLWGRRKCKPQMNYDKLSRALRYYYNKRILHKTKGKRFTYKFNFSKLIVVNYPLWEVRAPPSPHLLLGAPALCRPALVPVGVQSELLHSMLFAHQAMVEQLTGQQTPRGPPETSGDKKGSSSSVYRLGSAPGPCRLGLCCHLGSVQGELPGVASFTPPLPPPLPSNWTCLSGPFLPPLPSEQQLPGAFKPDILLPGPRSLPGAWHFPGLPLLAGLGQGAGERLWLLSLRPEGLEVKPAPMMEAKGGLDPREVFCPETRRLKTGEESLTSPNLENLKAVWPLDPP
Procedure, shortened: as §1

[12] = molecular target: T7, ETS2 (Homo sapiens, UniProt P15036 1-469); conditions: protein: recombinant; tags: N-terminal GST; dsDNA, one strand shown
T7 sequence: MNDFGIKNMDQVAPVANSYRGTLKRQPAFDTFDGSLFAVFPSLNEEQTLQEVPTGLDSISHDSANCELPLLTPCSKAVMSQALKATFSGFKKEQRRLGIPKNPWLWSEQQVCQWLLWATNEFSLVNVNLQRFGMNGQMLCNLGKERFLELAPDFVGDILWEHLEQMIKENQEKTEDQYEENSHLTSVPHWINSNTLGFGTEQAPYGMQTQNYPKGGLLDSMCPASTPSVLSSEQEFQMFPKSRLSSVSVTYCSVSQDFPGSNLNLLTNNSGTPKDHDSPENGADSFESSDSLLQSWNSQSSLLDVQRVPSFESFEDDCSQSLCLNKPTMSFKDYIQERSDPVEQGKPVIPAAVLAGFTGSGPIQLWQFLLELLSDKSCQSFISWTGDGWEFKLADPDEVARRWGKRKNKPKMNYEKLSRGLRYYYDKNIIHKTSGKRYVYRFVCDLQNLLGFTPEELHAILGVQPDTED
Procedure, shortened: as §1

[13] = molecular target: T8, SPDEF (Homo sapiens, UniProt O95238 1-335); conditions: protein: recombinant; tags: N-terminal GST; dsDNA, one strand shown
T8 sequence: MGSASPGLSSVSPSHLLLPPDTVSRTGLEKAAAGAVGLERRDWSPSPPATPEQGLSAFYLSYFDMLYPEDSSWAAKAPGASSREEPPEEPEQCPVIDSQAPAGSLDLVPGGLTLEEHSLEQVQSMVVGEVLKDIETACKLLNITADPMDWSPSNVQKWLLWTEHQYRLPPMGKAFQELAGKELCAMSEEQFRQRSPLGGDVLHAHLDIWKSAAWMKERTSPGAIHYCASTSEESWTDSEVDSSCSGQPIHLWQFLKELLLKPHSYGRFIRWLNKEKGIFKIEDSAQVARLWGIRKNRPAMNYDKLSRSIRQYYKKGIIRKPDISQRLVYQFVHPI
Procedure, shortened: as §1

[14] = molecular target: T9, ETV7 (Homo sapiens, UniProt Q9Y603 1-341); conditions: protein: recombinant; tags: N-terminal GST; dsDNA, one strand shown
T9 sequence: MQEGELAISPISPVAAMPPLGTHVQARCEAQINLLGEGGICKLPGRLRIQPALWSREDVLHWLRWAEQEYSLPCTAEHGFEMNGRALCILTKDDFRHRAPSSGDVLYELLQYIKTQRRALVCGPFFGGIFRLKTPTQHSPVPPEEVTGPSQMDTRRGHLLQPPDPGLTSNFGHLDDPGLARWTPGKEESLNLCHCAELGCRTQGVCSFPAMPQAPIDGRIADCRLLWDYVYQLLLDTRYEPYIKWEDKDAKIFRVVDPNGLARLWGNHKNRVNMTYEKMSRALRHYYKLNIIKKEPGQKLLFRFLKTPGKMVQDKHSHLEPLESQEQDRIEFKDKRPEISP
Procedure, shortened: as §1

[15] = molecular target: T10, ELF5 (Homo sapiens, UniProt Q9UKW6-2 1-255); conditions: protein: recombinant; tags: N-terminal GST; dsDNA, one strand shown
T10 sequence: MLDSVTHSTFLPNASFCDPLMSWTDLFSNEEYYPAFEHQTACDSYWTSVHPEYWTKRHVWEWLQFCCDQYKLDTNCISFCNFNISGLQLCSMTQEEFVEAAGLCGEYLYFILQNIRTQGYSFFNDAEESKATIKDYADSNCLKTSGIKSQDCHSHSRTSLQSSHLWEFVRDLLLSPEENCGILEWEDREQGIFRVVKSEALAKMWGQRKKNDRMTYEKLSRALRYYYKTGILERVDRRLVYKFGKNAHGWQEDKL
Procedure, shortened: as §1

[16] = molecular target: T11, ETV3 (Homo sapiens, UniProt P41162-2 1-143); conditions: protein: recombinant; tags: N-terminal GST; dsDNA, one strand shown
T11 sequence: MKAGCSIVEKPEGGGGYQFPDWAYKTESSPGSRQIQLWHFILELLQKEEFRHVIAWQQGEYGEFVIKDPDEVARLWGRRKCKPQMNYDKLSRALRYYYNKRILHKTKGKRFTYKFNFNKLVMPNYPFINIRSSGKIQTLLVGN
Procedure, shortened: as §1

[17] = molecular target: ETV6 (Homo sapiens, UniProt P41212 1-452); conditions: protein: recombinant; tags: N-terminal GST; dsDNA, one strand shown
Procedure, shortened: as §1

Chain of ETV1 (P50549 whole entry): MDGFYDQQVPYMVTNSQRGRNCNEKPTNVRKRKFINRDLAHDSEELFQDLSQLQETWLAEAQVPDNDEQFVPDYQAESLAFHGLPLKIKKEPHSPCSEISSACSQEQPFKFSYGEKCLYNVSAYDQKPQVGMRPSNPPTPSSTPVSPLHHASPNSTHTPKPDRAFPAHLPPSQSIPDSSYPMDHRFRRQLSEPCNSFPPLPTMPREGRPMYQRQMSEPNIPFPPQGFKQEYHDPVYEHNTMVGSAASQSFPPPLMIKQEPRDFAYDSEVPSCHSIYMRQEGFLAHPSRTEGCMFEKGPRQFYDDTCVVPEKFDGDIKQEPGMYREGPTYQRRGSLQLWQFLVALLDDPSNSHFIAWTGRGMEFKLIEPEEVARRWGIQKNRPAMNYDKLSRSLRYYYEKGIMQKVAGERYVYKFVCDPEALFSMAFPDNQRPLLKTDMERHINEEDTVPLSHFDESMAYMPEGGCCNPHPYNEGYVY
Chain of ETV6 (P41212 whole entry): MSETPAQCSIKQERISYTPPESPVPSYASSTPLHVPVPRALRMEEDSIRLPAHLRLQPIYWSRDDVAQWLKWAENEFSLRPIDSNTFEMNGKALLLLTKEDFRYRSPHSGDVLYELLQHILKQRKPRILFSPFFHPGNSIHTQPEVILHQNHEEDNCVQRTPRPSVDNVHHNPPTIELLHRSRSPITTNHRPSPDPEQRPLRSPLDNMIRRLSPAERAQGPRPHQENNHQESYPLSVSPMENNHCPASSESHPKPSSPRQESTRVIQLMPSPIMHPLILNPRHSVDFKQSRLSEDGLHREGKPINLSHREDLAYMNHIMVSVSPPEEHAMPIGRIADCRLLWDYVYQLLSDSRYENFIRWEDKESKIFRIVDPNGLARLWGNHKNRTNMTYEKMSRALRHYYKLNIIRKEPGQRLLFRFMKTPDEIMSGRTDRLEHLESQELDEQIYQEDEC
Chain of CRX (O43186 whole entry): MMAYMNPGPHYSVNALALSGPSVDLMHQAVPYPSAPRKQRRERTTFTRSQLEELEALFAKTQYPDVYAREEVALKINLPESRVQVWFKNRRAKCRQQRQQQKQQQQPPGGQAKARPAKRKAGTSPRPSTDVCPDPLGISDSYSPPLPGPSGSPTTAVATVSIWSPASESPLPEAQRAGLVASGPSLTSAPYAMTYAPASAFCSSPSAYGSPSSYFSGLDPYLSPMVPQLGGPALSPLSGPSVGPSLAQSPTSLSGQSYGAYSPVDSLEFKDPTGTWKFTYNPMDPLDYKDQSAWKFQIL
Chain of HSF1 (Q00613 whole entry): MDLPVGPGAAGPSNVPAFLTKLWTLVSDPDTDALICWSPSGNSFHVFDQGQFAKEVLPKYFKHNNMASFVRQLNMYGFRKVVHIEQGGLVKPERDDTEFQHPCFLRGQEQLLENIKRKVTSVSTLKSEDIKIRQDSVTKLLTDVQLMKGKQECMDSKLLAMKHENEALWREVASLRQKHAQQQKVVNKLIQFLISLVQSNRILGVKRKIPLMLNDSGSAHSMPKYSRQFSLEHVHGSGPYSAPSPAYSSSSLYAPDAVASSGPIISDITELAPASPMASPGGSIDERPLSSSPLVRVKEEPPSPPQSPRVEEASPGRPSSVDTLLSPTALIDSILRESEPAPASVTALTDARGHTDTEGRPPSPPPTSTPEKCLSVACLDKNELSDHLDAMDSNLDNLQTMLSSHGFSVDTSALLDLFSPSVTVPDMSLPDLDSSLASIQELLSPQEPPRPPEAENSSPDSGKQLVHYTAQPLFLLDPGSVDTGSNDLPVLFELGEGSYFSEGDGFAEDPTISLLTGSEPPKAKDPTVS
Chain of ETV5 (P41161 whole entry): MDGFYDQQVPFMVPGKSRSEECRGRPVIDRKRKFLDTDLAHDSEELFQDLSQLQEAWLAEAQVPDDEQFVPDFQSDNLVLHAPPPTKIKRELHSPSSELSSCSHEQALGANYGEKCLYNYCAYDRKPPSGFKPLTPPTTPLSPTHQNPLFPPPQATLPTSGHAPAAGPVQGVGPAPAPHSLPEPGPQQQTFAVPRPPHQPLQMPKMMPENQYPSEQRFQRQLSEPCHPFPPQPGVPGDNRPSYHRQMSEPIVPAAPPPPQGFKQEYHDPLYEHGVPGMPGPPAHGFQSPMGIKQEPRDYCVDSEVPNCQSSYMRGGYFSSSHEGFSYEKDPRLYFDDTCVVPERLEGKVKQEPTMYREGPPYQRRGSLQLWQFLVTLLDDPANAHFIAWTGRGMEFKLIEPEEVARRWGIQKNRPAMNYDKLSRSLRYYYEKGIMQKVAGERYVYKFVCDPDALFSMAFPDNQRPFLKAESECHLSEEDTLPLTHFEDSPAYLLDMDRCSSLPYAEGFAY
Chain of ELF4 (Q99607 whole entry): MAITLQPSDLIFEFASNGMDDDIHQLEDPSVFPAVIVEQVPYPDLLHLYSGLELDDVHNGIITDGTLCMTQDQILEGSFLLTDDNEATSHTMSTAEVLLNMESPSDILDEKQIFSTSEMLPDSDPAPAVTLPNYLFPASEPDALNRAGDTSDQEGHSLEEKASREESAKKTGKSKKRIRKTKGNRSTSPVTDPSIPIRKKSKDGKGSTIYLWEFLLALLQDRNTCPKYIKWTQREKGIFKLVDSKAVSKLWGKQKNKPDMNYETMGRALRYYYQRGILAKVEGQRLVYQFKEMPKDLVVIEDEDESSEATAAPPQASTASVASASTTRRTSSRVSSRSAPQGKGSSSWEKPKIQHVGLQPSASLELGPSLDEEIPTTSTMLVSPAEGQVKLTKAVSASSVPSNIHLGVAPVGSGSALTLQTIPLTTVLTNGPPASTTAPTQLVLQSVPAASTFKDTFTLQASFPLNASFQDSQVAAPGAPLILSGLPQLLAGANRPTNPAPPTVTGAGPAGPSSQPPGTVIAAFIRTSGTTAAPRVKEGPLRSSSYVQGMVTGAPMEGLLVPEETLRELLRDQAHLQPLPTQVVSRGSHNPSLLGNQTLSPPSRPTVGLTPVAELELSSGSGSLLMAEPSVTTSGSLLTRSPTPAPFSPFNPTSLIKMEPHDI

Row | Sequence | binding signal [1] | binding signal [2] | binding signal [3] | binding signal [4] | binding signal [5] | binding signal [6] | binding signal [7] | binding signal [8] | binding signal [9] | binding signal [10] | binding signal [11] | binding signal [12] | binding signal [13] | binding signal [14] | binding signal [15] | binding signal [16] | binding signal [17]
1 | CTTTAG | 1.18 fold enrichment (6-mer frequency, TF over GST control) | 1.1 fold enrichment (6-mer frequency, TF over GST control) | 1.37 fold enrichment (6-mer frequency, TF over GST control) | 1.26 fold enrichment (6-mer frequency, TF over GST control) | 1.15 fold enrichment (6-mer frequency, TF over GST control) | 1.23 fold enrichment (6-mer frequency, TF over GST control) | 1.34 fold enrichment (6-mer frequency, TF over GST control) | 1.51 fold enrichment (6-mer frequency, TF over GST control) | 1.24 fold enrichment (6-mer frequency, TF over GST control) | 1.16 fold enrichment (6-mer frequency, TF over GST control) | 1.23 fold enrichment (6-mer frequency, TF over GST control) | 1.17 fold enrichment (6-mer frequency, TF over GST control) | 1.02 fold enrichment (6-mer frequency, TF over GST control) | 1.2 fold enrichment (6-mer frequency, TF over GST control) | 1.05 fold enrichment (6-mer frequency, TF over GST control) | 1.28 fold enrichment (6-mer frequency, TF over GST control) | 1.21 fold enrichment (6-mer frequency, TF over GST control)
2 | TAGTGT | 1.02 fold enrichment (6-mer frequency, TF over GST control) | 1.12 fold enrichment (6-mer frequency, TF over GST control) | 1.15 fold enrichment (6-mer frequency, TF over GST control) | 1.11 fold enrichment (6-mer frequency, TF over GST control) | 1.4 fold enrichment (6-mer frequency, TF over GST control) | 1.06 fold enrichment (6-mer frequency, TF over GST control) | 1.21 fold enrichment (6-mer frequency, TF over GST control) | 1.29 fold enrichment (6-mer frequency, TF over GST control) | 1.21 fold enrichment (6-mer frequency, TF over GST control) | 1.02 fold enrichment (6-mer frequency, TF over GST control) | 1.04 fold enrichment (6-mer frequency, TF over GST control) | 1.11 fold enrichment (6-mer frequency, TF over GST control) | 1.18 fold enrichment (6-mer frequency, TF over GST control) | 1.2 fold enrichment (6-mer frequency, TF over GST control) | 1.14 fold enrichment (6-mer frequency, TF over GST control) | 1.13 fold enrichment (6-mer frequency, TF over GST control) | 1.02 fold enrichment (6-mer frequency, TF over GST control)
